According to PubChem BioAssay (NCI):
The panel holds about 83,000 compounds, 20% with a hit somewhere; the sample as a whole holds those more often.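 Negative percent growth values reflect cell death: -40 means 40% of the cells present at the start died, and -100 means all died.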 Values without a mark were called inactive. The source made the active and inactive calls. The calls were made as follows: active = growth percent below 10; inactive = the rest.

These compounds were tested on HL-60(TB) leukemia (assay: NCI-60 one-dose screen, 48 h (100 = growth as untreated, 0 = no growth, -100 = all killed)). Details: 10 µM unless noted.

SMILES | growth
CN(C)C(=S)N/N=C\C=N/NC(=S)N(C)C | -23% (active)
CCOC(=O)C1C(=O)C=C(c2cc(OC)c(OC)c(OC)c2)CC1c1sc(N(C)Cc2ccccc2)nc1Cl (stereo not given) | 80.4%
C#CC[C@H](N)C(=O)O | 99.9% [20 µM]
COc1ccc(NC(=O)c2sc3nc(C)c(C(O)c4ccccc4)cc3c2N)cc1 (stereo not given) | -51.9% (active)
COC(=O)c1ccc2oc(NC(=O)c3ccc(Nc4ccc([N+](=O)[O-])cc4C)c([N+](=O)[O-])c3)nc2c1 | 99.7%
